The assay has as its system TYKNU. Description: fractional viability relative to vehicle; TYKNU is a high-grade serous ovarian cancer line; higher = less growth inhibition. Particulars: 72 h, genotype: OPA1 knockout (sgOPA1 #2). The method in brief: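 Drug treatment lasted 72 h, with cells grown at 37 °C in 5% CO2 in RPMI 1640 supplemented with 10% FBS. Beforehand, TYKNU control cells or their lentiCRISPRv2 knockout derivatives had been seeded at 500 cells per well into drug-stamped 384-well plates carrying a ~2100-compound library at 2 or 10 μM, in duplicate. Viability came from Cell Titer Glo luminescence, with averaged duplicate treatment wells normalised to duplicate control wells in the same plate position.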

Structures are written as SMILES. Structures can show the parent of a compound that is named as a salt. The full ranking holds about 2,000 compounds; the median of “fractional viability relative to vehicle” is about 0.92, and the lowest 2% start at about 0.11. Only a selection was taken, and the lowest values are over-represented in it overall.

For `[O-][n+]1ccccc1[S-].[O-][n+]1ccccc1[S-].[Zn+2]` [Zinc Pyrithione], the fractional viability reads like this: (2uM) 0.0671; (10uM) 0.0336.
Compound `C[C@]12N[C@H](Cc3ccccc31)c1ccccc12` [MK-801 (Dizocilpine)] had a fractional viability (2uM) of 1.04 and a fractional viability (10uM) of 0.956.
As to `COC[C@H]1OC(=O)c2coc3c2[C@@]1(C)C1=C(C3=O)[C@@H]2CCC(=O)[C@@]2(C)C[C@H]1OC(C)=O` [Wortmannin], the fractional viability reads like this: (2uM) 0.744; (10uM) 0.149.
The corresponding values for `CC(C)NCC(O)c1ccccc1Cl` (stereo not given) [Clorprenaline HCl] are 0.911 and 0.968.
For the compound `C1=C2CCCN[C@H]2[C@@H]2C[C@H]1[C@H]1CCCCN1C2` [Aloperine], the fractional viability (2uM) was found to be 1.02 and the fractional viability (10uM) turned out to be 0.89.
Turning to `O=[N+]([O-])/C=C/c1ccc2c(c1)OCO2`, the fractional viability turned out to be 0.477 (2uM) and 0.113 (10uM).
With `C=CC[C@]1(O)CC[C@H]2[C@@H]3CCC4=CC(=O)CCC4=C3C=C[C@@]21C` [Altrenogest], the fractional viability turned out to be 0.97 (2uM) and 0.84 (10uM).
With `CN1[C@@H]2CC(O)C[C@H]1[C@@H]1O[C@@H]12` (stereo not given in full) [Scopine], the fractional viability runs as follows: (2uM) 0.96; (10uM) 0.768.
For `C=CCN1CC[C@]23c4c5ccc(O)c4O[C@H]2C(=O)CC[C@@]3(O)[C@H]1C5` [Naloxone HCl] the same measures were 0.816 and 0.957.
As for `CN1[C@@H]2C[C@@H](OC(=O)[C@H](CO)c3ccccc3)C[C@H]1[C@@H]1O[C@@H]12` [Scopolamine HBr], the fractional viability is 1.29 (2uM) and 0.892 (10uM).
The corresponding values for `CN[C@@H]1C[C@H]2O[C@@](C)([C@@H]1OC)n1c3ccccc3c3c4c(c5c6ccccc6n2c5c31)C(=O)NC4` [Staurosporine] are 0.264 and 0.0922.
Turning to `C[C@H]1CCC/C=C/[C@@H]2C[C@H](O)C[C@H]2[C@H](O)/C=C/C(=O)O1` [Brefeldin A], the fractional viability by setting is: (2uM) 0.269; (10uM) 0.277.
The corresponding values for `c1cc2c(cc1[C@H]1OC[C@H]3[C@@H]1CO[C@@H]3c1ccc3c(c1)OCO3)OCO2` [Sesamin] are 1.06 and 0.894.
On to `Nc1nc(N)nc(NC2CC2)n1` [Cyromazine], for which the fractional viability by setting is: (2uM) 1.01; (10uM) 0.994.
`Cc1cc(SCc2sc(-c3ccc(C(F)(F)F)c(F)c3)nc2C)ccc1OCC(=O)O`: the fractional viability reads like this: (2uM) 0.824; (10uM) 0.75.
For `Cc1cccc(C)c1NC1=NCCCS1` [Xylazine HCl] the same measures were 0.823 and 0.79.
`CCCN1C[C@H](CSC)C[C@@H]2c3cccc4[nH]cc(c34)C[C@H]21` [Pergolide mesylate]: the fractional viability came to 0.978 (2uM) and 0.96 (10uM).
Take `CC[C@@H]1/C=C/C=C/C[C@H](C)[C@H](O)[C@](C)(O)C(=O)[C@H](C)[C@@H](O)[C@H](C)C(=O)[C@H](C)[C@@H](O)[C@H](C)/C=C/C(=O)O[C@H]2[C@@H](C)[C@@H](CC1)O[C@@]1(CC[C@@H](C)[C@@H](C[C@H](C)O)O1)[C@@H]2C` [Oligomycin A]: the fractional viability amounted to 1.01 (2uM) and 0.871 (10uM).
For `O=C(O[C@H]1C[N+]2(CCCOc3ccccc3)CCC1CC2)C(O)(c1cccs1)c1cccs1` [Aclidinium Bromide], the fractional viability came out at 0.952 (2uM) and 0.927 (10uM).
Take `Cc1sc2c(c1C)C(c1ccc(Cl)cc1)=N[C@@H](CC(=O)Nc1ccc(O)cc1)c1nnc(C)n1-2`: the fractional viability runs as follows: (2uM) 0.634; (10uM) 0.619.
Consider `C[N+]1(C)[C@@H]2C[C@@H](OC(=O)[C@H](CO)c3ccccc3)C[C@H]1[C@@H]1O[C@@H]12` [Methscopolamine], for which the fractional viability was 0.982 (2uM) and 0.966 (10uM).
In the case of `CC1=C(O)C(=O)C=C2C1=CC=C1[C@@]2(C)CC[C@@]2(C)[C@@H]3C[C@](C)(C(=O)O)CC[C@]3(C)CC[C@]12C` [Celastrol], the fractional viability runs as follows: (2uM) 0.123; (10uM) 0.0841.
For `O=C1CC[C@@]2(O)[C@H]3Cc4ccc(O)c5c4[C@@]2(CCN3CC2CC2)[C@H]1O5` [Naltrexone HCl] the same measures were 1.07 and 1.12.
With `CC(=O)O[C@H]1C[C@@H]2CC[C@@H]3[C@H](CC[C@@]4(C)[C@H]3C[C@H]([N+]3(C)CCCCC3)[C@@H]4OC(C)=O)[C@@]2(C)C[C@@H]1[N+]1(C)CCCCC1` [Pancuronium dibromide], the fractional viability reads like this: (2uM) 1; (10uM) 0.976.
Consider `CCN1CCN(C(=O)Cc2ccc(Nc3ncc(F)c(Nc4ccc(C(=O)Nc5ccccc5Cl)cc4)n3)cc2)CC1` [Aurora A Inhibitor I], for which the fractional viability reads like this: (2uM) 1.03; (10uM) 0.0801.
On to `COc1cc(OC)c(OC)cc1C=O` [Asaraldehyde], for which the fractional viability is, setting by setting: (2uM) 1.16; (10uM) 1.15.
Take `CCOc1ccccc1-n1c(C(C)N2CCN(C(=O)COc3ccc(Cl)cc3)CC2)nc2ccccc2c1=O` (stereo not given) [Erastin]: the fractional viability reads like this: (2uM) 0.45; (10uM) 0.0976.
The corresponding values for `C[C@H]1CNCCc2ccc(Cl)cc21` [Lorcaserin HCl] are 1.04 and 1.02.
For `Cn1c(CCCC(=O)O)nc2cc(N(CCCl)CCCl)ccc21` [Bendamustine HCl] the same measures were 1.1 and 1.11.
For `CC(=O)Nc1ccc(OC[C@](C)(O)C(=O)Nc2ccc([N+](=O)[O-])c(C(F)(F)F)c2)cc1` [Andarine], the fractional viability by setting is: (2uM) 1.18; (10uM) 1.18.
Turning to `CC1(C)CC(O)CC(C)(C)N1[O]` [Tempol], the fractional viability is, setting by setting: (2uM) 0.982; (10uM) 1.06.
`O=C(Oc1ccc([N+](=O)[O-])cc1)N1CCC(C(O)(c2ccc3c(c2)OCO3)c2ccc3c(c2)OCO3)CC1`: the fractional viability runs as follows: (2uM) 0.994; (10uM) 0.739.
For `CCNC(=O)C[C@@H]1N=C(c2ccc(Cl)cc2)c2cc(OC)ccc2-n2c(C)nnc21` the same measures were 0.715 and 0.794.
`COc1ccc(C(CN(C)C)C2(O)CCCCC2)cc1` (stereo not given) [Venlafaxine]: the fractional viability runs as follows: (2uM) 1.21; (10uM) 1.
Take `CN1CCN(c2nc3ccccc3nc2Cl)CC1`: the fractional viability (2uM) is 1.15 and the fractional viability (10uM) worked out at 0.988.
As for `C[C@@H]1CC[C@@]2(OC1)O[C@H]1C[C@H]3[C@@H]4CC=C5C[C@@H](O[C@@H]6O[C@H](CO)[C@@H](O[C@@H]7O[C@@H](C)[C@H](O)[C@@H](O)[C@H]7O)[C@H](O)[C@H]6O[C@@H]6O[C@@H](C)[C@H](O)[C@@H](O)[C@H]6O)CC[C@]5(C)[C@H]4CC[C@]3(C)[C@H]1[C@@H]2C` [Dioscin], the fractional viability runs as follows: (2uM) 0.289; (10uM) 0.0918.
As for `CC(C)=CCC[C@]1(C)C=Cc2c(O)c3c(c(CC=C(C)C)c2O1)O[C@]12C(=C[C@@H]4C[C@H]1C(C)(C)O[C@@]2(C/C=C(/C)C(=O)O)C4=O)C3=O` [Gambogic Acid], the fractional viability stood at 0.0971 (2uM) and 0.0282 (10uM).
In the case of `CN1c2ccccc2C(NCCCCCCC(=O)O)c2ccc(Cl)cc2S1(=O)=O` (stereo not given) [Tianeptine sodium], the fractional viability came out at 1.15 (2uM) and 1.02 (10uM).
For the compound `CN1CCC(c2c[nH]c3ccc(O)cc23)CC1`, the fractional viability by setting is: (2uM) 0.838; (10uM) 0.922.
Turning to `CCCN1CCO[C@@H]2c3cc(O)ccc3OC[C@H]21`, the fractional viability came out at 0.95 (2uM) and 1.01 (10uM).

The values are drawn from the supplement of paper PMC5919970.
